Screening results (PubChem)
In the library only some 8.9% were active in any assay of this set; here they are far more common.
D3 antag – D3 dopamine receptor (human) antagonism. P35462. max response, negative = inhibition, %. D3R cells, DiscoveRx beta-arrestin luminescence, antagonist mode; hits give low values. 360,000 tested, 2.5% active; in the data active = max response below about -50%; inconclusive = no clear call, values can overlap the other calls; note: % is set by controls: 0 for no effect and ±100 for the full control effect
Target sequence (P35462 whole entry, looked up): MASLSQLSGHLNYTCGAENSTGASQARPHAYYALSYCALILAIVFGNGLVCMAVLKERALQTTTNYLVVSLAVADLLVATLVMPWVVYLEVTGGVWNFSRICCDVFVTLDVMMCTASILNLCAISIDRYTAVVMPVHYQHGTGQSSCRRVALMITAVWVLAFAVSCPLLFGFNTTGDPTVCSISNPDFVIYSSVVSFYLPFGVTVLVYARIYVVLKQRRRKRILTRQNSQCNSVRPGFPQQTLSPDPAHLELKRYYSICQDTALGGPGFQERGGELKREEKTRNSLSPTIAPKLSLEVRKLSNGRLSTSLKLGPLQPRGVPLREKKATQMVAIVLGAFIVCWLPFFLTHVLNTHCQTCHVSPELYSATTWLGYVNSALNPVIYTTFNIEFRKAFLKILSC
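Cells plated overnight at 1500 cells/well, then exposed to library compounds with dopamine controls for 90 minutes at 37 degrees C. DiscoveRx reagent added for 30–60 minutes at room temperature; luminescence read, quantitative HTS format.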
MCF10A rerep – induces DNA re-replication in MCF 10a normal breast cells | 350,000 tested, 2.9% active | Potency, µM (series often up to 46.1 µM), for inactives: at the top dose activity, positive = re-replication, usual class: activators | MCF 10A DNA re-replication, Hoechst nuclear intensity, 48 h | AID 624296; note: potency is the fitted concentration of half-maximal effect; % of control where 0% means no effect; nearly all actives have a fitted effect of over 50% in size
KB-3-1 tox – kills parental KB-3-1 adenocarcinoma cells. KB-3-1 viability, CellTiter-Glo ATP luminescence, 72 h. Potency, µM (doses to about 46.1 µM), hits mostly cytotoxic. 400,000 tested, 1.4% active; note: potency is the fitted concentration of half-maximal effect; % is set by controls: 0 for no effect and ±100 for the full control effect; nearly all actives have a fitted effect of over 60% in size
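Cytotoxicity measured as CellTiter-Glo luminescence after 72 h at 37 C. Compound titrations were pinned onto drug-naive KB-3-1 parental adenocarcinoma cells grown in DMEM with 10% FBS, and normalized data fitted to concentration-response curves.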
KB-V1 MDR tox – kills drug-selected multidrug resistant KB-V1 cells; 400,000 tested, 3.4% active; Potency, µM (highest dose often 46.1 µM), hits mostly cytotoxic; KB-V1 MDR cells viability, CellTiter-Glo, 72 h; note: potency is the fitted concentration of half-maximal effect; % is set by controls: 0 for no effect and ±100 for the full control effect; nearly all actives have a fitted effect of over 60% in size
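Readout: CellTiter-Glo luminescence, 10 min after addition. Cells: KB-V1 MDR subline, 72 h at 37 degrees C with compound. Analysis: corrected, normalized data fitted to concentration-effect curves.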
SW480 rerep – inducers of DNA re-replication in SW480 colon cancer cells; SW480 DNA re-replication, Hoechst DNA content imaging, 48 h; 340,000 tested, 1.8% active; Potency, µM (titrated, usually from 46.1 µM), without a hit: top-dose re-replication activation, usual class: activators; note: potency is the fitted concentration of half-maximal effect; % of control where 0% means no effect; nearly all actives have a fitted effect of over 55% in size
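SW480 cells exposed to compounds for 48 hr at 37 C, 5% CO2, then Hoechst-stained 40 min. Nuclear DNA content imaged by fluorescence scanning (405 nm excitation, 500-530 nm emission); re-replication scored as increased high-intensity nuclei.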
D3 ag – activates the human D3 dopamine receptor; P35462; D3R DiscoveRx beta-arrestin cells, luminescence, 90 min; max activation, %; 410,000 tested, 0.58% active; AID 652048; in the data active = max activation above about 30%; note: 0% is about no effect
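Cells at 1500/well, incubated overnight, then treated with pinned compounds (dopamine as control) for 90 min at 37 degrees C. DiscoveRx reagent added for 30 - 60 minutes at room temperature; luminescence read.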
The depositor's hits bear a star; i = inactive; ? = inconclusive; · = no result shown; [ ] = another dose, or the depositor's remark. Unless noted, calls come from the whole dose curve; as a rule, active = well fitted curve in the direction sought with a large enough effect; inconclusive = small, poorly fitted or top-dose-only effect, or another doubt; inactive = no such curve, though single readings can be large; an effect the other way counts as inactive or inconclusive.

SMILES | D3 antag | MCF10A rerep | KB-3-1 tox | KB-V1 MDR tox | SW480 rerep | D3 ag
O=C(Nc1ccc(F)cc1)N(Cc1cccs1)Cc1cc2cc3c(cc2[nH]c1=O)OCO3 | 34 | ? | i | ? | -10% | 4
COc1ccc(NC(=O)COC(=O)C23CC4CC(CC(NC(C)=O)(C4)C2)C3)cc1S(=O)(=O)N1CCOCC1 | -25 | -2% | i | i | -3% | -3
Cc1ccc(NC(=O)Cn2c(=O)n(CCc3ccccc3)c(=O)c3c4c(sc32)CCCC4)cc1C | · | · | i | i | · | 5
O=C(Nc1cccn(Cc2ccc(F)cc2)c1=O)NC1CCCCC1 | 4 | 20% | i | i | -1% | 2
Cc1ccc(CNC(=O)COc2ccc(C(=O)c3ccc(F)cc3)cc2)cc1 | 7 | 16µM* | ? | ? | ? | 0
O=C(Nc1ccc2c(c1)Cc1ccccc1-2)c1ccncc1 | -13 | ? | i | i | -3% | 7
COc1ccccc1OCc1cc(C(=O)N2CCN(C)C(c3ccccc3)C2)no1 (stereo not drawn) | -11 | 16% | i | i | 0% | -7
COc1ccc(C(C)=O)cc1CSc1nc2ccccc2c(=O)n1-c1ccccc1C | 13 | 4% | i | 21µM* | 4% | 21
Cc1c(O)ccoc1=O | 1 | -5% | i | i | -3% | 17
O=c1n(Cc2ccc(F)cc2Cl)c2ccccc2c2nc(-c3ccccc3)nn12 | · | · | · | · | · | -9
O=C([C@@H]1CC=C[C@@H]2CCN(C3CCCCC3)C(=O)[C@@H]21)N1CCOCC1 | · | · | i | i | · | ·
CN(C)CC[C@@](O)(c1ccccc1)c1ccccc1Cl | · | -1% | · | · | -3% | ·
Cc1ccc(NC(=S)Nc2ccc(OC(F)F)c(Cl)c2)cc1Cl | 1 | ? | 21µM* | 21µM* | 1% | 2
CCCc1cc(=O)n2nc(N3CCC(C(=O)NCc4ccc(C)o4)CC3)sc2n1 | -1 | 0% | i | i | -1% | 5
Cc1cc(N2CCOCC2)nc(NCc2ccccc2)n1 | 23 | 7.3µM* | i | ? | 1% | -4
O=C(Nc1ccc(N2CCN(C(=O)c3cccs3)CC2)cc1)c1ccc(F)cc1 | 4 | 0% | i | 0.18µM* | -11% | 12
C[C@@H]1CN([C@@H](C)CO)C(=O)c2ccccc2-c2ccccc2CO[C@@H]1CN(C)S(=O)(=O)c1ccc(C(F)(F)F)cc1 | 17 | · | i | 16µM* | · | 10
CCOc1ccc2nc(C)cc(Nc3cccc([N+](=O)[O-])c3)c2c1 | -25 | 18µM* | i | 15µM* | ? | -8
O=C(c1cn(-c2ccccc2)nc1-c1cccs1)N1CCN(c2ccccc2)CC1 | 23 | 6.5µM* | 8.2µM* | ? | 2.9µM* | 31*
Nc1ccc(C#Cc2ccc3oc4ccccc4c(=O)c3c2)cc1 | 169 | ? | i | i | 9% | 59*
CC(Oc1cccc(Cl)c1)C(=O)Nc1nc(-c2ccccn2)cs1 (stereo not drawn) | 2 | -11% | ? | i | 6.5µM* | 2
Cc1ccc(NC(=O)CSc2nc(C3CCCC3)nc3c2c(=O)n(C)c(=O)n3C)c(C)c1 | · | · | i | i | · | 9
Cc1ccc(-c2cnn(-c3cccc(C(F)(F)F)c3)c2N)cc1 | 22 | 12% | i | 16µM* | 1% | -21
Cc1ccc(NC(=O)Nc2cccc([N+](=O)[O-])c2)cc1F | -19 | ? | ? | 16µM* | 5% | -4
CC1(C)CC(=O)C(N=Nc2ccc(Br)cc2)=C(O)C1 | -10 | 19% | i | i | -31% | 2
SMILES | D3 antag | MCF10A rerep | KB-3-1 tox | KB-V1 MDR tox | SW480 rerep | D3 ag
Oc1c(CN2CCOCC2)cc(-c2ccccc2)cc1CN1CCOCC1 | -83* | -1% | i | i | -7% | -5
COc1cccc2sc(Nc3nc(-c4cc5ccccc5oc4=O)cs3)nc12 | 10 | 1.3µM* | ? | 8.2µM* | 5.2µM* | -5
COc1ccc(C(=O)Nc2ccc(N3CCN(C(=O)c4cccs4)CC3)cc2)cc1Br | 13 | 18µM* | i | i | ? | -3
COc1ccc(OC)c(S(=O)(=O)Nc2ccc3oc4c(c3c2)C(=O)CCC4)c1 | 19 | 3% | i | 23µM* | 5% | 11
C#CCOCCOCCOCCNc1nc(N2CCN(C(=O)[C@H](CCCCN)n3cc(CCCC)nn3)CC2)nc(N2CCN(C(=O)[C@H](Cc3ccc(O)cc3)n3cc(CCO)nn3)CC2)n1 | ? | -1% | i | i | -41% | -20
CCOC(=O)[C@H](CCc1ccccc1)N[C@@H](C)C(=O)N1CCC[C@@H]1C(=O)O | 18 | -38% | i | i | · | 74*
